Reference: PubChem BioAssay AID1159580 (chemical genetic matrix, 2015)
Several values for one entry are separate records, joined by “and”; a condition that tells them apart may be missing. Equal entries are not always repeated. Screen size: about 5,500 compounds; about 2,000 (36%) were called active. Another 18% or so got no clear call; they are omitted. Cut-off read from the data, not from the text of the source: active = normalized growth mostly below about 0.91 (no sharp cut-off); inconclusive = no clear call, values can overlap the other calls; inactive = mostly above about 0.92. The list shows a part of the results.

Assay: chemical genetic growth profiling, strain panel (AID 1159580);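 note: tested at 20 µM; growth read once vehicle control cultures reached saturation at 30 °C; 1 = growth at the plate median or of vehicle wells; lower values mean less growth of the strain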
Settings: S. cerevisiae deletion strains, growth OD

Measured: normalized growth

O=C(O)C1(O)C[C@@H](O)C(O)[C@H](O)C1 (stereo partly drawn)
inactive: locus YAL021C, strain ccr4, active compounds read low 0.984 | locus YAL026C, strain drs2, active compounds read low 0.985 | locus YAL030W, strain snc1, active compounds read low 0.987 | locus YBL061C, strain skt5, active compounds read low 0.968 | locus YBR009C, strain hhf1, active compounds read low 1 | locus YBR021W, strain FUR4, active compounds read low 1.01 | locus YBR023C, strain chs3, active compounds read low 0.97 | locus YBR171W, strain sec66, active compounds read low 0.983 | locus YBR229C, strain ROT2, active compounds read low 1 | locus YBR231C, strain swc5, active compounds read low 0.983 | locus YBR279W, strain paf1, active compounds read low 0.985 | locus YCL011C, strain gbp2, active compounds read low 0.978 | locus YCL016C, strain dcc1, active compounds read low 0.973 | locus YCL029C, strain bik1, active compounds read low 1.03 | locus YCL069W, strain vba3, active compounds read low 0.988 | locus YCR088W, strain abp1, active compounds read low 0.979 | locus YDL005C, strain med2, active compounds read low 0.957 | locus YDL035C, strain GPR1, active compounds read low 0.99 | locus YDL040C, strain nat1, active compounds read low 0.979 | locus YDL074C, strain BRE1, active compounds read low 1.04 | locus YDL101C, strain DUN1, active compounds read low 1.01 | locus YDL185W, strain tfp1, active compounds read low 1.02 | locus YDL192W, strain arf1, active compounds read low 1.02 | locus YDR001C, strain nth1, active compounds read low 0.975 | locus YDR069C, strain doa4, active compounds read low 0.993 | locus YDR101C, strain arx1, active compounds read low 1.02 | locus YDR137W, strain rgp1, active compounds read low 0.996 | locus YDR150W, strain NUM1, active compounds read low 1.01 | locus YDR159W, strain sac3, active compounds read low 1 | locus YDR162C, strain NBP2, active compounds read low 1.02 | locus YDR195W, strain ref2 0.959 | locus YDR297W, strain sur2, active compounds read low 0.995 | locus YDR318W, strain mcm21, active compounds read low 0.997 | locus YDR334W, strain swr1, active compounds read low 0.962 | locus YDR335W, strain msn5, active compounds read low 0.978 | locus YDR388W, active compounds read low 1.01 | locus YDR392W, strain spt3, active compounds read low 0.994 | locus YDR502C, strain sam2, active compounds read low 1.01 | locus YEL003W, strain gim4, active compounds read low 0.983 | locus YEL037C, strain rad23, active compounds read low 0.98 | locus YEL061C, strain CIN8 (second series), active compounds read low 0.98 | locus YEL061C, strain CIN8, active compounds read low 1.01 | locus YER015W, strain faa2, active compounds read low 0.975 | locus YER016W, strain bim1, active compounds read low 0.967 | locus YER110C, active compounds read low 1.02 | locus YER111C, strain swi4, active compounds read low 0.966 | locus YER155C, strain BEM2 (second series), active compounds read low 0.969 | locus YER155C, strain BEM2, active compounds read low 1 | locus YER167W, strain BCK2, active compounds read low 0.996 | locus YFR010W, strain ubp6, active compounds read low 0.992 | locus YGL078C, strain dbp3, active compounds read low 0.998 | locus YGL086W, strain mad1, active compounds read low 1.05 | locus YGL167C, strain pmr1, active compounds read low 0.976 | locus YGL173C, strain kem1, active compounds read low 0.973 | locus YGL227W, strain vid30, active compounds read low 0.979 | locus YGL240W, strain doc1, active compounds read low 0.975 | locus YGL248W, strain PDE1, active compounds read low 1 | locus YGL253W, strain hxk2, active compounds read low 0.989 | locus YGR135W, strain pre9, active compounds read low 1.01 | locus YGR229C, strain SMI1, active compounds read low 1.02 | locus YGR252W, strain gcn5, active compounds read low 0.954 | locus YHR013C, strain ard1, active compounds read low 0.964 | locus YHR027C, strain rpn1, active compounds read low 0.994 | locus YHR030C, strain SLT2, active compounds read low 1.01 | locus YHR079C, strain IRE1 (second series), active compounds read low 1.01 | locus YHR079C, strain IRE1, active compounds read low 1 | locus YHR094C, strain hxt1, active compounds read low 1.01 | locus YHR129C, strain ARP1, active compounds read low 1.01 | locus YHR142W, strain chs7, active compounds read low 0.982 | locus YHR200W, strain rpn10, active compounds read low 1.01 | locus YIL066C, strain RNR3, active compounds read low 1.01 | locus YIL073C, strain SPO22, active compounds read low 1.06 | locus YIL125W, strain kgd1, active compounds read low 1.02 | locus YIR030C, strain dcg1, active compounds read low 1.01 | locus YJL092W, strain hpr5, active compounds read low 0.979 | locus YJL095W, strain BCK1 (second series), active compounds read low 0.997 | locus YJL095W, strain BCK1, active compounds read low 0.993 and 1 | locus YJL115W, strain asf1, active compounds read low 0.974 | locus YJL129C, strain trk1, active compounds read low 0.984 | locus YJL134W, strain LCB3, active compounds read low 1.01 | locus YJL154C, strain vps35, active compounds read low 0.971 | locus YJL164C, strain tpk1, active compounds read low 0.981 | locus YJL166W, strain qcr8, active compounds read low 1.01 | locus YJL168C, strain set2, active compounds read low 1.01 | locus YJL187C, strain SWE1 (second series), active compounds read low 1.01 | locus YJL187C, strain SWE1, active compounds read low 0.98 | locus YJR043C, strain POL32, active compounds read low 1.01 | locus YJR066W, strain TOR1, active compounds read low 0.957 | locus YKL009W, strain mrt4, active compounds read low 1.01 | locus YKL068W, active compounds read low 1.01 | locus YKL085W, strain MDH1 (second series), active compounds read low 1.01 | locus YKL085W, strain MDH1, active compounds read low 1.01 | locus YKL160W, strain elf1, active compounds read low 0.978 | locus YKR001C, strain vps1, active compounds read low 1.04 | locus YKR026C, strain gcn3, active compounds read low 0.986 | locus YKR091W, strain srl3, active compounds read low 0.986 | locus YLL001W, strain dnm1, active compounds read low 0.962 | locus YLL026W, active compounds read low 0.978 | locus YLL041C, strain sdh2, active compounds read low 1 | locus YLR027C, strain aat2, active compounds read low 0.981 | locus YLR039C, strain RIC1, active compounds read low 1.07 | locus YLR058C, strain SHM2, active compounds read low 1.01 | locus YLR102C, strain apc9, active compounds read low 1.01 | locus YLR113W, strain HOG1, active compounds read low 1.02 | locus YLR221C, strain rsa3, active compounds read low 0.987 | locus YLR258W, strain gsy2, active compounds read low 0.973 | locus YLR262C, strain YPT6 (second series), active compounds read low 1.04 | locus YLR262C, strain YPT6, active compounds read low 1.1 | locus YLR268W, strain sec22, active compounds read low 1.04 | locus YLR320W, strain mms22, active compounds read low 0.974 | locus YLR330W, strain CHS5, active compounds read low 1 | locus YLR342W, strain FKS1 (second series), active compounds read low 1.01 | locus YLR342W, strain FKS1, active compounds read low 0.976 | locus YLR357W, strain rsc2, active compounds read low 0.995 | locus YLR370C, strain arc18, active compounds read low 0.992 | locus YLR371W, strain rom2, active compounds read low 1.02 | locus YLR384C, strain iki3, active compounds read low 0.983 | locus YLR418C, strain cdc73, active compounds read low 1.01 | locus YML016C, strain PPZ1, active compounds read low 1.01 | locus YML032C, strain rad52, active compounds read low 0.989 | locus YML120C, strain ndi1, active compounds read low 0.968 | locus YML124C, strain tub3, active compounds read low 1.01 | locus YMR058W, strain fet3, active compounds read low 0.964 | locus YMR078C, strain ctf18, active compounds read low 1.02 | locus YMR125W, strain sto1, active compounds read low 0.972 | locus YMR129W, active compounds read low 0.976 | locus YMR205C, strain PFK2, active compounds read low 0.984 | locus YMR223W, strain ubp8, active compounds read low 1 | locus YMR231W, strain pep5, active compounds read low 0.972 | locus YMR263W, strain SAP30, active compounds read low 1.01 | locus YMR307W, strain GAS1, active compounds read low 0.994 | locus YNL067W, strain RPL9B, active compounds read low 1.01 | locus YNL071W, strain lat1, active compounds read low 0.989 | locus YNL183C, strain NPR1, active compounds read low 0.953 | locus YNL209W, strain ssb2, active compounds read low 0.983 | locus YNL233W, strain BNI4, active compounds read low 1.01 | locus YNL248C, strain rpa49, active compounds read low 0.98 | locus YNL250W, strain rad50, active compounds read low 1.02 | locus YNL271C, strain bni1, active compounds read low 1.02 | locus YNL298W, strain CLA4, active compounds read low 1.02 | locus YNL307C, strain MCK1, active compounds read low 1.02 | locus YNL322C, strain KRE1 (second series), active compounds read low 0.969 | locus YNR049C, strain mso1, active compounds read low 0.963 | locus YNR052C, strain pop2, active compounds read low 0.999 | locus YOL012C, strain htz1 0.956 | locus YOL147C, strain pex11, active compounds read low 1.02 | locus YOR001W, strain rrp6, active compounds read low 1 | locus YOR061W, strain CKA2, active compounds read low 1.01 | locus YOR069W, strain VPS5, active compounds read low 1.01 | locus YOR070C, strain gyp1, active compounds read low 0.962 | locus YOR080W, strain dia2, active compounds read low 0.972 | locus YOR083W, strain WHI5, active compounds read low 0.981 | locus YOR106W, strain vam3, active compounds read low 1 | locus YOR136W, strain idh2, active compounds read low 1.03 | locus YOR144C, strain elg1, active compounds read low 1.02 | locus YOR184W, strain ser1, active compounds read low 1.01 | locus YOR231W, strain MKK1, active compounds read low 0.997 | locus YOR265W, strain rbl2, active compounds read low 0.989 | locus YOR270C, strain vph1, active compounds read low 1.03 | locus YOR290C, strain snf2, active compounds read low 0.992 | locus YOR316C, strain cot1, active compounds read low 1.01 | locus YPL051W, strain arl3, active compounds read low 0.992 | locus YPL055C, strain LGE1, active compounds read low 1.01 | locus YPL078C, strain atp4, active compounds read low 0.982 | locus YPL106C, strain sse1, active compounds read low 0.961 | locus YPL240C, strain hsp82, active compounds read low 1.01 | locus YPL241C, strain CIN2, active compounds read low 1.02 | locus YPL256C, strain CLN2, active compounds read low 0.992 | locus YPR119W, strain clb2, active compounds read low 1.01 | locus YPR141C, strain kar3, active compounds read low 1.01 | locus YPR163C, strain tif3, active compounds read low 1.03 | locus YPR167C, strain met16, active compounds read low 1.01 | strain wtn01, active compounds read low 1.05
